In PubChem BioAssay AID376 (PDSP, 2006):
The whole screen tested about 2,000 compounds, of which about 250 (12%) were called active. The entries come from a sample that favours actives as a whole. Values without a mark were called inactive. Rule as the data show it: active = hERG blockade below about -20% or above about 20%; inactive = in between.

Molecular target: Voltage-gated inwardly rectifying potassium channel KCNH2 (Homo sapiens) (UniProt Q12809)
Experiment: modulators of KCNH2 ion channel function, cellular (AID 376);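 also: 0% = buffer alone and 100% = reference blocker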
Conditions: hERG-expressing cells, channel activity single-concentration screen; concentration not given here

Sequence of Voltage-gated inwardly rectifying potassium channel KCNH2 (Homo sapiens) (Q12809 whole entry, looked up): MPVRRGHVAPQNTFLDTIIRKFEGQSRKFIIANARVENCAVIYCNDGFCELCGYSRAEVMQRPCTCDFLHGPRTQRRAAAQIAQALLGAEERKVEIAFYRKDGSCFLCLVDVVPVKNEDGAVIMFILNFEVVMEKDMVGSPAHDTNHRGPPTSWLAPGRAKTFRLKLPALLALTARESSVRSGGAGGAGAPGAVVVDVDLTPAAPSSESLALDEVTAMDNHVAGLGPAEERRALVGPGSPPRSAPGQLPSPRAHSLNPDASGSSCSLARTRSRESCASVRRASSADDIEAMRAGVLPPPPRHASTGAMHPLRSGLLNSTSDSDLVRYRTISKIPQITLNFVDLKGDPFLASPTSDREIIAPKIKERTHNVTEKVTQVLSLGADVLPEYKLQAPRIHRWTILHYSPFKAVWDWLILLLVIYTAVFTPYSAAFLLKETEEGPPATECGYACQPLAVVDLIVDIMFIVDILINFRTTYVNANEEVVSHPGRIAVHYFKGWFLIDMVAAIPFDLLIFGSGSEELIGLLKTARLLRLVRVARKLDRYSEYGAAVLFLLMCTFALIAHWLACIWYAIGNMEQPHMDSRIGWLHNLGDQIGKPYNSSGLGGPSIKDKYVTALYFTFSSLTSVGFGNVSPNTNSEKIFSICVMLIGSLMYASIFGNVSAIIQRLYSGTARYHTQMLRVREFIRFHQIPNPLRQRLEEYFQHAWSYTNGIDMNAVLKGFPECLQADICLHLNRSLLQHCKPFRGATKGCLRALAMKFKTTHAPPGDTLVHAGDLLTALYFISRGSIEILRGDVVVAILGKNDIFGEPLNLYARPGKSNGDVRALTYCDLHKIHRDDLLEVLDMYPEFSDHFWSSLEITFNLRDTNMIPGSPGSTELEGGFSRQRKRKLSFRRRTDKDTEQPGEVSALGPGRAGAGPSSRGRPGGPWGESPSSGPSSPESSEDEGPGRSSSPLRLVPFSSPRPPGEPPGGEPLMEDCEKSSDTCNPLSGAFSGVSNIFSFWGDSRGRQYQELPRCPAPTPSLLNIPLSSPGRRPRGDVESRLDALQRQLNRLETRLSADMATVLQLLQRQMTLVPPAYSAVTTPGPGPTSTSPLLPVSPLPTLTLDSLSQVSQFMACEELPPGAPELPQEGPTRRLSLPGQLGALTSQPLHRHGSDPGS

Q: With `NC(CC(=O)Nc1cc(C(F)(F)F)ccc1Cl)=NO` as the molecule, how does the hERG blockade read?
A: The hERG blockade was 15.2%.

Q: `COc1cc(NCCC2CCCCN2)c2ncccc2c1` (stereo not drawn) was tested. Which hERG blockade did it give?
A: The hERG blockade was 7.01%.

Q: How did the hERG blockade turn out when `Cc1ccc(NC(=O)c2ccccc2C(=O)O)cc1C` was run?
A: Its hERG blockade is 0.447%.

Q: How did the hERG blockade turn out when `CN(N=Cc1ccccc1O)c1ccc2ccccc2n1` was run?
A: The hERG blockade was -0.991%.

Q: Which hERG blockade does the source give for `COc1cc2c3cc1Oc1c(OC)c(OC)cc4c1C(Cc1ccc(O)c(c1)Oc1ccc(cc1)CC3N(C)CC2)CN(C)C4` (stereo not drawn) here?
A: The hERG blockade was 37.9% (active).

Q: How did the hERG blockade turn out when `CC(N)(Cc1c[nH]c2ccccc12)C(=O)O` (stereo not drawn) was run?
A: The hERG blockade was -24.5% (active).

Q: How did the hERG blockade turn out when `CC(C)c1cc(CN(C)C)c(O)c(C(C)(C)C)c1` was run?
A: Its hERG blockade is 13.4%.

Q: `CC(=N[O-])C(C)=N[O-].CC(=N[O-])C(C)=N[O-].CC(=N[O-])C(C)=N[O-].CC(=N[O-])C(C)=N[O-].[CH3-].[CH3-].[Co].[Co]` was tested. Which hERG blockade did it give?
A: The hERG blockade was 11.4%.

Q: How did the hERG blockade turn out when `Cc1cc(OCC(=O)O)c(Cl)cc1Cl` was run?
A: Its hERG blockade is 3.22%.

Q: Which hERG blockade does the source give for `NC(N)=NNC(=O)C(=O)O` here?
A: Its hERG blockade is -3.63%.

Q: `NCc1ccc(C(=O)O)cc1` was tested. Which hERG blockade did it give?
A: The hERG blockade was -10.8%.

Q: `Cc1cc2nc3[nH]c4c(Cl)cc(Cl)cc4c3nc2cc1C` was tested. Which hERG blockade did it give?
A: Its hERG blockade is -2.06%.

Q: With `O=C1OC2(c3ccc(O)cc3Oc3cc(O)ccc32)c2c1c(-c1ccccc1)c(-c1ccccc1)c(-c1ccccc1)c2-c1ccccc1` as the molecule, how does the hERG blockade read?
A: Its hERG blockade is -2.77%.

Q: With `COC(=O)c1ccc(CCc2cc(O)ccc2O)cc1` as the molecule, how does the hERG blockade read?
A: Its hERG blockade is 11.9%.

Q: For `Cc1nc([N+](=O)[O-])cn1-c1nc2ccccn2c1[N+](=O)[O-]`, which hERG blockade is on record?
A: Its hERG blockade is -4.23%.

Q: How did the hERG blockade turn out when `NC(CSCc1ccccc1)C(=O)O` (stereo not drawn) was run?
A: Its hERG blockade is -2.53%.

Q: Which hERG blockade does the source give for `CC1(C)C2CCC1(C)C(OC(=O)C=Cc1ccccc1)C2` (stereo not drawn) here?
A: The hERG blockade was -7.8%.

Q: With `CC(=O)Nc1cc(CN2CCCCC2)c(O)c2ncccc12` as the molecule, how does the hERG blockade read?
A: The hERG blockade was -2.13%.

Q: `CC(C)(C)COS(=O)OCC(C)(C)C` was tested. Which hERG blockade did it give?
A: Its hERG blockade is -13.1%.

Q: For `OC(COc1ccccc1)CN1CCCCC1` (stereo not drawn), which hERG blockade is on record?
A: Its hERG blockade is -2.64%.

Q: For `CN(C)CC1CCC2=C(C1=O)C(c1ccc(Cl)c(Cl)c1)C1=C(CCC(CN(C)C)C1=O)O2` (stereo not drawn), which hERG blockade is on record?
A: The hERG blockade was 24.7% (active).

Q: For `N#CNC(N)=Nc1ccc(Cl)cc1`, which hERG blockade is on record?
A: The hERG blockade was -2.36%.

Q: With `O=C(Nc1cccc(Cl)c1)Nn1cnnc1` as the molecule, how does the hERG blockade read?
A: The hERG blockade was 10.3%.

Q: How did the hERG blockade turn out when `CN(C)c1ccc(C(C#N)N2CCCN(C(C#N)c3ccc(N(C)C)cc3)C2c2ccc(N(C)C)cc2)cc1` (stereo not drawn) was run?
A: Its hERG blockade is 6%.

Q: Which hERG blockade does the source give for `CN(C)CCCN1c2ccc(O)cc2Sc2ccc(Cl)cc21` here?
A: Its hERG blockade is 62.7% (active).

Q: For `CNCC(SC)c1ccc(O)c(O)c1` (stereo not drawn), which hERG blockade is on record?
A: The hERG blockade was 11.7%.

Q: For `C1CCN(CCC2CCCCN2)CC1` (stereo not drawn), which hERG blockade is on record?
A: Its hERG blockade is -0.957%.

Q: How did the hERG blockade turn out when `Clc1ccc2c(NCCNc3ccnc4cc(Cl)ccc34)ccnc2c1` was run?
A: The hERG blockade was 0.444%.

Q: Which hERG blockade does the source give for `OC(c1cc(-c2ccccc2)nc2c1ccc1ccccc12)C1CCCCN1` (stereo not drawn) here?
A: The hERG blockade was 26.8% (active).

Q: With `O=C(O)c1cncc(C(=O)O)c1` as the molecule, how does the hERG blockade read?
A: Its hERG blockade is 3.7%.

Q: With `OCCN(CCO)c1ncnc2nc[nH]c12` as the molecule, how does the hERG blockade read?
A: The hERG blockade was 9.05%.

Q: How did the hERG blockade turn out when `O=C(O)CCCN1CCCCC1` was run?
A: The hERG blockade was -19.4%.

Q: `O=S(=O)(O)c1cc(O)c2c(N=Cc3ccccc3O)cc(S(=O)(=O)O)cc2c1` was tested. Which hERG blockade did it give?
A: Its hERG blockade is -9.52%.

Q: How did the hERG blockade turn out when `O=C(O)CCSCc1ccccc1` was run?
A: The hERG blockade was -0.0927%.

Q: `CC1(C)OC2COC(c3[nH]nc4c(=O)[nH]c(=O)[nH]c34)C2O1` (stereo not drawn) was tested. Which hERG blockade did it give?
A: Its hERG blockade is 16.5%.

Q: How did the hERG blockade turn out when `c1c[nH]c(CN2CCOCC2)n1` was run?
A: Its hERG blockade is 2.23%.

Q: `NC(CSC(=O)c1ccccc1)C(=O)O` (stereo not drawn) was tested. Which hERG blockade did it give?
A: Its hERG blockade is 8.51%.

Q: How did the hERG blockade turn out when `CC(O)(CNS(=O)(=O)c1ccccc1)c1ccccc1` (stereo not drawn) was run?
A: The hERG blockade was -5.67%.

Q: How did the hERG blockade turn out when `Nc1nccc(Nc2ccc(S(N)(=O)=O)cc2)n1` was run?
A: Its hERG blockade is 20.2% (active).

Q: For `CCOC(=O)C(C)(C)C(O)C(C)C` (stereo not drawn), which hERG blockade is on record?
A: The hERG blockade was 16.9%.

Q: Which hERG blockade does the source give for `Clc1nc(NCCc2ccccc2)c2ncn(-c3ccccc3)c2n1` here?
A: Its hERG blockade is 34.7% (active).

Q: Which hERG blockade does the source give for `CC(C)(COC1CC2CCC1(C)C2(C)C)[N+](=O)[O-]` (stereo not drawn) here?
A: Its hERG blockade is -4.38%.

Q: With `CCOC(=O)c1cnc(N(C)C)nc1SC(=N)N` as the molecule, how does the hERG blockade read?
A: Its hERG blockade is 12.8%.

Q: With `CC1CCC2C(C)C3C(CC4C5CC=C6CC(O)CCC6(C)C5CC(O)C43C)N2C1` (stereo not drawn) as the molecule, how does the hERG blockade read?
A: Its hERG blockade is -3.2%.

Q: With `Cc1ccc(C(C#N)=Cc2cccc([N+](=O)[O-])c2)cc1` as the molecule, how does the hERG blockade read?
A: Its hERG blockade is 11.7%.

Q: How did the hERG blockade turn out when `CCC1=C(CC2NCCc3ccccc32)CC2c3cc(OC)c(OC)cc3CCN2C1` (stereo not drawn) was run?
A: The hERG blockade was 47.5% (active).

Q: `CN1CCN(CN2C(=O)C3C4C=CC(C3C2=O)C2C3C(=O)N(CN5CCN(C)CC5)C(=O)C3C42)CC1` (stereo not drawn) was tested. Which hERG blockade did it give?
A: The hERG blockade was 2.12%.

Q: How did the hERG blockade turn out when `COc1ccc2nccc(SCC(=O)O)c2c1` was run?
A: The hERG blockade was -9.78%.

Q: With `CCOC(=O)c1c2c(n3ccccc13)C(=O)c1ccccc1C2=O` as the molecule, how does the hERG blockade read?
A: Its hERG blockade is 8.67%.

Q: `Cc1ncc(CSC(=N)N)n1Cc1ccccc1` was tested. Which hERG blockade did it give?
A: Its hERG blockade is -16.6%.

Q: With `OC(c1cc(C(F)(F)F)nc2c(Cl)cc(Cl)cc12)C1CCCCN1` (stereo not drawn) as the molecule, how does the hERG blockade read?
A: Its hERG blockade is 28.7% (active).

Q: Which hERG blockade does the source give for `Cc1nc2ccccc2nc1N1CCCC1` here?
A: Its hERG blockade is -18.7%.

Q: Which hERG blockade does the source give for `CCN(CC)CC(O)c1ccc2ccc3ccccc3c2c1` (stereo not drawn) here?
A: The hERG blockade was -73.4% (active).
